Assay outcomes as filed in PubChem BioAssay.
This is a sample that favours compounds with a hit; in the whole collection about 0.4% have one here.
EPAC1 antagonist – blocks human EPAC1 exchange factor | O95398 | EPAC1 GEF assay, Rap1b-BODIPY-GDP exchange fluorescence | Potency, µM (top dose mostly 115 µM), usual class: inhibitors | hit rate 0.14% among 360,000 | AID 720709; further: nearly all actives have a fitted effect of over 50% in size
EPAC2 ag – activates human EPAC2 exchange factor; Q8WZA2; EPAC2 activation, biochemical qHTS; response scale: 100% = 6.5 mM cAMP response; Potency, µM (doses to about 154 µM), usual class: activators; hit rate 0.079% among 360,000; further: nearly all actives have a fitted effect of over 50% in size
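Setup: EPAC2 100 nM, labeled Rap1B complex 250 nM, free GDP 50 uM. Compound titrations pinned in, brief spin, 5 min room temperature incubation. Kinetic fluorescence read over 30 min, normalized to 6.5 mM cAMP.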
EPAC1 agonist – agonists of human EPAC1. O95398. Potency, µM (highest dose often 154 µM), usual class: activators. EPAC1 agonist qHTS, biochemical assay; response scale: 100% = response to 6.5 mM cAMP. AID 720707. hit rate 0.073% among 360,000; further: nearly all actives have a fitted effect of over 60% in size
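Fluorescent GDP-exchange assay: 100 nM EPAC1 with 250 nM Rap1B preloaded with BODIPY-GDP and 50 uM GDP; compounds tested as concentration series, 5 min at room temperature, then read every 5 min for 30 min (ex 480/em 540 nm); normalized to 6.5 mM cAMP.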
B2AR arrestin – recruits beta-arrestin to the human beta2-adrenergic receptor; Potency, µM (titrated, usually from 46.1 µM), usual class: activators; beta-arrestin recruitment to beta2AR, cell-based reporter; hit rate 0.02% among 330,000; further: nearly all actives have a fitted effect of over 65% in size
Target sequence (P07550 whole entry, looked up): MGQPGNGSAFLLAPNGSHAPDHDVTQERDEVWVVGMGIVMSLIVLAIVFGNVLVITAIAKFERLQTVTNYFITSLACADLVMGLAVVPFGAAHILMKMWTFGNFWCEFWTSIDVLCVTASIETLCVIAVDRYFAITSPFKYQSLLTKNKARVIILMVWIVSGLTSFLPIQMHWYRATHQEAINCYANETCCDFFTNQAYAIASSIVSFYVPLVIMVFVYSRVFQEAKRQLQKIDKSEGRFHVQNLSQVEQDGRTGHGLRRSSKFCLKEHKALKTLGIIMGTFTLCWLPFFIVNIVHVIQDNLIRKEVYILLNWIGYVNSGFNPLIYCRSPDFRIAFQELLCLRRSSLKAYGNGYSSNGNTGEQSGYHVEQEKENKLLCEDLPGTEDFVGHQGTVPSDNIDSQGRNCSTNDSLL
EPAC2 antagonist – EPAC2 (human) antagonism; hit rate 0.18% among 360,000; Q8WZA2; EPAC2 GEF exchange of Rap1B-BODIPY-GDP, fluorescence; Potency, µM (doses to about 114 µM), hits mostly inhibitors; AID 720708; further: nearly all actives have a fitted effect of over 45% in size
Of the large screens only hits and unclear results are named; the others gave an inactive call. The call rests on the fitted dose curve; in most records, active means well fitted curve in the direction sought with a large enough effect; inconclusive means small, poorly fitted or top-dose-only effect, or another doubt; inactive means no such curve, though single readings can be large; an effect the other way counts as inactive or inconclusive.

CN(CC(=O)Nc1ccccc1C(F)(F)F)C(=O)c1cc(-c2cccs2)nn1-c1ccccc1	EPAC1 agonist 112µM
N#Cc1c(C(F)(F)F)cc(-c2ccc(Cl)cc2)[nH]c1=O	EPAC1 antagonist 39.8µM
CCN(CCn1cccn1)Cc1c(C(=O)N2CCCCCCC2)nc2ccc(Cl)cn12	EPAC1 antagonist 22.4µM
COc1cc2ccccc2cc1C(=O)N1CC(C)CC(C)C1 (stereo unspecified)	EPAC2 antagonist 28µM
O=C1/C(=C/c2cccc(F)c2)SC(=S)N1NS(=O)(=O)c1ccccc1	EPAC1 antagonist 40µM, EPAC2 antagonist 18µM
COc1cccc(/C=C2\SC(=S)N(NS(=O)(=O)c3ccccc3)C2=O)c1OC	EPAC1 antagonist 50µM, EPAC2 antagonist inconclusive
CCN(CC1COc2ccccc2O1)C(=O)CN1C(=O)NC(C)(c2ccccc2)C1=O (stereo unspecified)	none
CCc1nc2ccc(C(=O)NCCOc3ccc(OC)cc3)cn2c1N(C)C(=O)C1CCCCC1	none (no result: B2AR arrestin)
CCOc1cc(CNc2ccc(O)cc2)ccc1OCc1ccc(Cl)cc1Cl	EPAC1 antagonist inconclusive, EPAC2 antagonist 35µM
CC1(C(=O)Nc2ccc3c(c2)OCCO3)CSCC(=O)N1CCCn1ccnc1 (stereo unspecified)	none (no result: B2AR arrestin)
COc1ccc(CC(=O)Nc2ccc(C(N)=O)cc2)cc1	none
Cc1sc(N)c(C(=O)c2ccccc2Cl)c1C	EPAC2 antagonist 32µM
O=C(Cn1nnc(-c2ccccc2F)n1)N1CCCCC1	none
O=c1nc(/C=C/c2ccc(-c3ccc(F)cc3)o2)cc(C(F)(F)F)[nH]1	none (no result: EPAC1 antagonist, EPAC2 ag, EPAC1 agonist, EPAC2 antagonist)
Nc1ccc2nc3c(=O)n(C4CCCCC4)c(=O)[nH]c3nc2c1	EPAC1 agonist inconclusive
COc1cccc(C2CC(c3cccs3)=NN2C(=O)c2ccco2)c1O (stereo unspecified)	EPAC2 antagonist 35µM
Cc1ccc(C(=O)c2coc3ccc(O)c(Cl)c23)cc1	EPAC1 antagonist 20µM, EPAC2 antagonist inconclusive
COc1ccc(NS(=O)(=O)c2ccc(O)c(NC(=O)c3cc4c(C)nn(-c5ccc(F)cc5)c4s3)c2)cc1	EPAC1 antagonist 50µM
COc1cc(SSc2cc(OC)cc([N+](=O)[O-])c2N)c(N)c([N+](=O)[O-])c1	B2AR arrestin 14µM
O=C(NCC(=O)N1CCN(Cc2ccccc2)CC1)c1ccccc1Cl	none (no result: B2AR arrestin)
COc1ccc(C(=O)CC(Sc2ccccc2N)c2ccc(OC)cc2)cc1 (stereo unspecified)	none (no result: B2AR arrestin)
COc1ccc(C(=O)c2ccccc2CN2C(=O)c3ccccc3C2=O)cc1	none (no result: B2AR arrestin)
CCCC[C@@H]1C[C@H]1[C@@H](NC(=O)c1cccs1)c1ccc(Cl)cc1	EPAC2 antagonist inconclusive
CC(C)N(C)S(=O)(=O)c1ccc(NC(=O)CSC(=S)N2CCCC2)cc1	none
O=S(=O)(O)c1cccc(N=Nc2c(O)ccc3ccccc23)c1	EPAC2 antagonist 35µM
O=S(=O)(O)c1ccc(O)c2cc(Nc3ccccc3)ccc12	EPAC1 antagonist 10µM, EPAC2 antagonist inconclusive (no result: B2AR arrestin)
CC[C@H]1C/C=C\Cc2ccccc2[C@@H](C(=O)C[C@@H](O)CC(C)=O)OC1=O	none
COc1cc(/C=C2/SC(=O)NC2=O)ccc1OC(=O)c1ccco1	none
O=C1C=C(N2CCCCC2)c2ccccc2C1=O	EPAC1 antagonist 44.7µM, EPAC2 antagonist 35.5µM (no result: B2AR arrestin)
O=c1ccc(-c2ccccc2)nn1Cc1ccc(Cl)cc1	EPAC2 antagonist 35.5µM (no result: B2AR arrestin)
CC1(C)CC(=O)C(c2ccccc2)(c2ccccc2)C(=O)C1	none (no result: B2AR arrestin)
O=C1C(=Cc2ccccc2Cl)CCc2ccccc21	EPAC1 antagonist inconclusive, EPAC2 antagonist 35µM (no result: B2AR arrestin)
CC(C)(C)N1C(=O)Cc2c1nc(N)c1c(N)nc(N3CCCCC3CO)c(C#N)c21 (stereo unspecified)	EPAC1 antagonist 56µM
NC(=O)CSc1nc2c(sc3ccccc32)c(=O)n1CCCC(=O)NCC1CCCO1 (stereo unspecified)	EPAC1 agonist active
S=c1[nH]nc(-c2cc(-c3ccccc3)n[nH]2)n1/N=C/c1cccc(Cl)c1	EPAC1 antagonist 50µM, EPAC1 agonist 89µM
COc1ccc2c(c1OC)C(=O)OC2	none
Cc1cc(C)n(Cc2ccc(Cl)cc2Cl)c(=O)c1S(=O)(=O)c1ccccc1	none
Cc1ccc(NCc2ccccc2OCc2ccccc2F)cc1	none
C[C@@H](C(=O)N=c1sc2ccccc2n1C)N1C(=O)C2CC=CCC2C1=O (stereo partly specified)	none (no result: B2AR arrestin)
O=C1c2cccc3c(N4CCCCC4)ccc(c23)C(=O)N1c1ccccc1O	EPAC2 ag 100µM, EPAC1 agonist inconclusive
CCCN(CCC)C(=O)Cn1c(=O)c2sccc2n2c(=S)sc(-c3ccccc3)c12	EPAC2 antagonist 50µM
C[C@@H]1CN([C@H](C)CO)C(=O)CCCn2nncc2CO[C@@H]1CN(C)S(=O)(=O)c1ccc(Cl)cc1	none (no result: B2AR arrestin)
C[C@@H]1CCCCO[C@H](CN(C)Cc2ccc3c(c2)OCO3)[C@@H](C)CN([C@H](C)CO)C(=O)c2cc(NC(=O)c3ccccc3)ccc2O1	none (no result: B2AR arrestin)
CN1/C(=C\C=C(/C#N)C(=O)Nc2ccc(Cl)cc2)C(C)(C)c2ccccc21	EPAC2 ag 50µM, EPAC1 agonist inconclusive
CC1=CC2=NC(=O)/C(=C/c3coc4ccc(Cl)cc4c3=O)C(=N)N2O1	EPAC2 ag inconclusive, EPAC1 agonist inconclusive
COc1cc(/C=C2\SC(=S)N(NS(=O)(=O)c3ccccc3)C2=O)cc(OC)c1OC	EPAC1 antagonist inconclusive, EPAC2 antagonist 50µM
CCN(CC)c1nc(N)c2c(N)nc3c(c2c1C#N)CC(c1ccccc1)O3 (stereo unspecified)	none
CC1(C)N([O-])c2cc([N+](=O)[O-])ccc2[N+]1=O	EPAC1 antagonist 71µM, EPAC2 antagonist inconclusive
Oc1ccc(NCc2ccc(OCc3ccccc3)cc2)cc1	EPAC1 antagonist inconclusive, B2AR arrestin inconclusive
COc1cc(C)nc(N2CCCC(C(=O)Nc3cc(Cl)ccc3OC)C2)n1 (stereo unspecified)	EPAC2 antagonist 25µM
COc1ccc(S(=O)(=O)Nc2cc(SCC(=O)O)c(O)c3ccccc23)cc1	EPAC1 antagonist 79µM
N#C/C(=C\c1coc2ccccc2c1=O)C(N)=S	none
O=C(NCc1ccco1)c1cccc2c1C(=O)c1ccc(N3CCCC3)cc1S2(=O)=O	EPAC2 ag 56µM, EPAC1 agonist 89µM
Cc1cc(C)c(S(=O)(=O)Nc2cc(SCC(=O)O)c(O)c3ccccc23)cc1C	EPAC1 antagonist inconclusive
CCOc1ccc(N=C2SCCCN2C(=O)c2c(CC)noc2C)cc1	none
Cc1ccsc1C=Nc1ccc(O)cc1	EPAC1 antagonist 35µM, B2AR arrestin inconclusive, EPAC2 antagonist 50µM
COc1ccc(CN2C(=O)C(CC(=O)NC3CC3)CC(C(=O)N3CCOCC3)=C2C)cc1 (stereo unspecified)	none (no result: B2AR arrestin)
C=CC(=O)NCC1OCCc2ccccc21 (stereo unspecified)	none
COc1ccc(CCNC(=O)C2CC=CCC2C(=O)O)cc1 (stereo unspecified)	none
CS(=O)(=O)C1=NSC2=NC(=O)/C(=C\c3cccn3-c3ccc(Cl)cc3)C(=N)N21	EPAC1 antagonist 35.5µM
